# Shown are actives, neighbours in structure and some others; about 11% of the full set was active somewhere.
# HEK293 tox: Cytotoxic Profiling in HEK 293 Cell Line of Diverse Libraries Using Quantitative High-Throughput Screening; HEK 293 viability, ATP luminescence (CellTiter-Glo), 48-72 h; Potency, µM (titrated, usually from 115 µM), for inactives: at the top dose activity change, negative = cytotoxicity, most hits filed as inhibitors; hit rate 6.6% among 94,000; also: nearly all actives have a fitted effect of over 60% in size
#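 250 HEK 293 cells/well; compound by pintool; incubated 48 or 72 hr at 37 degree Celsius; CellTiter-Glo added, 10 min RT, luminescence imaged.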
# NIH3T3 tox: Cytotoxic Profiling in NIH 3T3 Cell Line of Diverse Libraries Using Quantitative High-Throughput Screening | hit rate 4.3% among 94,000 | Potency, µM (series often up to 96.7 µM), without a hit: top-dose activity change, negative = cytotoxicity, actives largely listed as inhibitors | NIH 3T3 viability, CellTiter-Glo ATP luminescence, 48-72 h | AID 1345082, 2018; also: nearly all actives have a fitted effect of over 55% in size
#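 Cytotoxicity is measured as loss of cellular ATP: NIH 3T3 cells (400/well) are exposed to compound for 48 or 72 hr at 37 °C, then CellTiter-Glo luminescence is imaged after 10 min at room temperature.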
# FLuc inh: Firefly luciferase inhibition profiling of diverse chemical library using quantitative high-throughput screening | Luciferin 4-monooxygenase (Photinus pyralis), P08659 | AID 1347043, 2019 | purified P. pyralis luciferase, luminescence, biochemical | Potency, µM (highest dose often 115 µM), actives largely listed as inhibitors | hit rate 2.5% among 76,000; also: nearly all actives have a fitted effect of over 65% in size
#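 Purified 10nM P. pyralis luciferase with 10uM D-luciferin and 10uM ATP in 50mM Tris acetate pH 7.5, 10mM Mg acetate, 0.01% Tween-20, 0.05% BSA. qHTS titration; luminescence read by CCD imager.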
# hNpr1 antagonist: Natriuretic polypeptide receptor (hNpr1) antagonism - Primary qHTS; Potency, µM (highest dose often 46.3 µM), without a hit: at the highest dose activity change, negative = inhibition, actives largely listed as inhibitors; hit rate 1.6% among 76,000; Atrial natriuretic peptide receptor 1 (Homo sapiens), P16066; HEK293 hNpr1 GloSensor cGMP, ANP-stimulated luminescence; AID 1347048, 2019; calls by dose curve; also: nearly all actives have a fitted effect of over 60% in size
#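 Compound pre-incubated 30 min at room temperature on GloSensor-loaded HEK293 cells stably carrying hNpr1 and the pGS-40F cGMP biosensor. Stimulation uses hNppA at 0.1 nM final; luminescence is taken at baseline and 20 min post-agonist.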
# An asterisk follows results filed as active; i = inactive; ? = inconclusive; / = not tested or not shown; [ ] = remark or other dose. Unless noted, calls follow the shape of the dose curve; as a rule, active = well fitted curve in the direction sought with a large enough effect; inconclusive = small, poorly fitted or top-dose-only effect, or another doubt; inactive = no such curve, though single readings can be large; an effect the other way counts as inactive or inconclusive. % is scaled to controls: 0 for no effect and ±100 for the full control effect; potency is read from the fitted curve at half-maximal effect.
SMILES,HEK293 tox,NIH3T3 tox,FLuc inh,hNpr1 antagonist
CSc1ccc(-c2cccc(C(=O)NCCNC(=O)c3ccccc3C)c2)cc1,25µM*,-42%,/,/
CCc1ccc(C(=O)Nc2cccc(-c3nnc4n3CCCC4)c2)cc1,?,?,22µM*,?
CN(C)c1cccc(C(=O)NC2CCCN(c3cc(-c4ccccc4)[nH]n3)C2)c1 (stereo unspecified),?,?,35µM*,-11%
CN(Cc1ccc(-c2ccccc2)cc1)S(C)(=O)=O,?,?,14µM*,1%[70.6 µM]
O=C1NC(=NC2CCCCC2)C2(CCN(Cc3ccc(F)cc3)C2)N1c1cccnc1 (stereo unspecified),i,40µM*,/,/
CCOC(=O)[C@H]1C[C@]2(CCCCN(CCOC(C)=O)C2=O)N(C(=O)OCC)[C@H]1c1ccco1,?,-22%,/,/
Cc1nc2cc(N3CCCC(C(=O)NCc4ccc(N(C)C)cc4)C3)cnc2nc1C (stereo unspecified),-12%,-5%,i,0%
COc1cc(F)ccc1-c1cc(C(=O)NCc2c(C)cc(C)[nH]c2=O)c2c(c1)ncn2C,?,25µM*,?,4%[70.6 µM]
O=C(NCc1ccc(F)cc1)C1CCc2sc(C(=O)N3CCCC3)cc2C1 (stereo unspecified),50µM*,?,i,-2%
CN(C)c1cc(=O)c2ccnc(-c3ccc(O)c(F)c3)c2o1,0%[172 µM],32µM*,i,-2%[70.6 µM]
O=C(Nc1ccccc1F)C1CCN(C(=O)c2ncn3c2COC(c2ccc(F)cc2)C3)CC1 (stereo unspecified),-1%,i,?,-3%
COCCNC(=O)c1ccc2nnc(-c3ccccc3OC)n2c1,-9%[172 µM],-16%[138 µM],/,/
Cc1cccc(OCCc2noc(C3CN(C(=O)CCc4ccccc4)C3)n2)c1,?,?,i,-14%
Cc1ccccc1CN1Cc2nc(-c3ccsc3)ccc2OCC1=O,89µM*,?,i,-18%[70.6 µM]
COc1ccc(NC(=O)C2(C)CCCc3cnc(Nc4cccnc4)nc32)cc1 (stereo unspecified),-20%[172 µM],35µM*,i,3%[70.6 µM]
O=C(NCC1CC1)C1CCCN(c2ccnc3ccnn23)C1 (stereo unspecified),3%[172 µM],-19%[138 µM],/,/
CC(C)(C)c1ccc(-c2cc(C[C@H]3CNCC[C@H]3CC(=O)O)no2)cc1,?,-28%[138 µM],?,2%[70.6 µM]
COc1ccc(-c2cc(N3CCCC(NC(=O)c4sccc4C)C3)n[nH]2)cc1 (stereo unspecified),?,-26%,25µM*,-13%
COc1ccc(N2CCN(C(=O)c3ccc4c(c3)C(O)CCCCCN4C)CC2)cc1 (stereo unspecified),?,?,i,?
COc1ccc2nc(C[C@@H]3C[C@@H](C(C)C)[C@H](CNC(=O)[C@@H]4CCCC[C@@H]4C(=O)O)C=C3C)[nH]c2c1,3%,-4%,i,6%
COC(=O)[C@@H]1Cc2c([nH]c3ccccc23)[C@@H]2C[C@@H](NCCCn3ccnc3)C[C@@H](c3ccc(F)c(F)c3)N12,25µM*,28µM*,i,6%
Cc1cc(C)cc(-c2ccc(CN3CCCC(N[S+](=O)([O-])c4cccs4)C3)cc2)c1 (stereo unspecified),35µM*,32µM*,/,/
CS(=O)(=O)c1ccc(CN2C[C@@H](F)[C@@H](OCc3nc4ccc(F)cc4[nH]3)C2)cc1,-24%[172 µM],-12%[138 µM],i,?
CCCCc1cc(C[C@H]2CNCC[C@H]2CC(=O)NCc2ccc(F)cc2)no1,?,?,i,?
Cn1cc(CN2CCN(C(=O)c3ccoc3)CC2)ccc1=O,4%,i,i,-3%
Cc1noc(C)c1CN1CCc2ncc(C(=O)Nc3ccccc3)n2CC1,-23%[172 µM],?,i,-2%[70.6 µM]
O=C1Nc2ccccc2CC12CN(Cc1c[nH]c3ccccc13)C2,-26%,?,/,/

# High-throughput results deposited in PubChem BioAssay by National Center for Advancing Translational Sciences (NCATS).
